Data from PubChem BioAssay.
“And” between values parts separate entries of the source, which are not always exact repeats. Equal values may be shown once. The source made the active and inactive calls.

Experiments:
[1] = binders of probe aFSTL3 on microarray, primary screen, stem cell growth factor project, biochemical, small-molecule microarray, fluorescence 635/667 (AID 1064); settings: higher = more signal;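 also: measures binding of the biotinylated anti-FSTL3 antibody to printed compounds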
[2] = binders from COS7 lysate, DM2A8 probe, primary screen, torsin A project, cell lysate, small-molecule microarray, fluorescence 635/667 (AID 1065); settings: higher = more signal, COS7 lysate expressing mutant human TOR1A
[3] = binders of probe aFGF2 on microarray, primary screen, stem cell growth factor project, biochemical, small-molecule microarray, fluorescence 635/667 (AID 1067); settings: higher = more signal;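 also: measures binding of biotinylated aFGF2 protein to printed compounds on slides; z-score merges feature fluorescence and signal-to-noise across triplicate slides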
[4] = binders of probe aFGF10 on microarray, primary screen, stem cell growth factor project, biochemical, small-molecule microarray, fluorescence 635/667 (AID 1071); settings: higher = more signal;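 also: score merges 667 nm spot intensity and signal to noise from triplicate slides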
[5] = target: Neurogenic locus notch homolog protein 2 (Homo sapiens) (UniProt Q04721); test: Notch2 binders on small-molecule microarrays, primary screen, biochemical, small-molecule microarray, 635 nm fluorescence, stem cell growth factors (AID 1073); settings: Notch2 binding, higher = more signal
[6] = target: Pro-neuregulin-1, membrane-bound isoform (Homo sapiens) (UniProt Q02297); test: NRG1 binders on small-molecule microarrays, primary screen, psychiatric disease protein project, biochemical, small-molecule microarray, fluorescence 635/667 (AID 1075); settings: NRG1 binding, 635 nm fluorescence, higher = more signal;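 also: score combines 667 nm spot fluorescence with signal to noise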
[7] = tested on: Neuregulin-1 EGF-like domain; test: binders of neuregulin-1 EGF-like domain, primary screen, biochemical, small-molecule microarray, 635 nm fluorescence (AID 1081); settings: small-molecule microarray binding, higher = more signal;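 also: binding of the protein to compounds printed on small-molecule microarray slides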
[8] = FRG1 promoter luciferase signal modulators, primary screen, FRG1 inhibition for FSHD, cell-based, C2C12 myotubes, firefly/Renilla luciferase, luminescence (AID 1084); settings: higher = more signal, called active from +8 up or from −8 down
[9] = binders of probe aFST on microarray, primary screen, stem cell growth factor project, biochemical, small-molecule microarray, fluorescence 635/667 (AID 1086); settings: higher = more signal;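 also: score merges 667 nm fluorescence with signal-to-noise of each printed compound spot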
[10] = binders of probe aHhip on microarray, primary screen, stem cell growth factor project, biochemical, small-molecule microarray, fluorescence 635/667 (AID 1087); settings: higher = more signal;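 also: score merges spot fluorescence at 667nm with spot signal to noise ratio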

Neurogenic locus notch homolog protein 2 (Homo sapiens), sequence (Q04721 whole entry, looked up, canonical isoform): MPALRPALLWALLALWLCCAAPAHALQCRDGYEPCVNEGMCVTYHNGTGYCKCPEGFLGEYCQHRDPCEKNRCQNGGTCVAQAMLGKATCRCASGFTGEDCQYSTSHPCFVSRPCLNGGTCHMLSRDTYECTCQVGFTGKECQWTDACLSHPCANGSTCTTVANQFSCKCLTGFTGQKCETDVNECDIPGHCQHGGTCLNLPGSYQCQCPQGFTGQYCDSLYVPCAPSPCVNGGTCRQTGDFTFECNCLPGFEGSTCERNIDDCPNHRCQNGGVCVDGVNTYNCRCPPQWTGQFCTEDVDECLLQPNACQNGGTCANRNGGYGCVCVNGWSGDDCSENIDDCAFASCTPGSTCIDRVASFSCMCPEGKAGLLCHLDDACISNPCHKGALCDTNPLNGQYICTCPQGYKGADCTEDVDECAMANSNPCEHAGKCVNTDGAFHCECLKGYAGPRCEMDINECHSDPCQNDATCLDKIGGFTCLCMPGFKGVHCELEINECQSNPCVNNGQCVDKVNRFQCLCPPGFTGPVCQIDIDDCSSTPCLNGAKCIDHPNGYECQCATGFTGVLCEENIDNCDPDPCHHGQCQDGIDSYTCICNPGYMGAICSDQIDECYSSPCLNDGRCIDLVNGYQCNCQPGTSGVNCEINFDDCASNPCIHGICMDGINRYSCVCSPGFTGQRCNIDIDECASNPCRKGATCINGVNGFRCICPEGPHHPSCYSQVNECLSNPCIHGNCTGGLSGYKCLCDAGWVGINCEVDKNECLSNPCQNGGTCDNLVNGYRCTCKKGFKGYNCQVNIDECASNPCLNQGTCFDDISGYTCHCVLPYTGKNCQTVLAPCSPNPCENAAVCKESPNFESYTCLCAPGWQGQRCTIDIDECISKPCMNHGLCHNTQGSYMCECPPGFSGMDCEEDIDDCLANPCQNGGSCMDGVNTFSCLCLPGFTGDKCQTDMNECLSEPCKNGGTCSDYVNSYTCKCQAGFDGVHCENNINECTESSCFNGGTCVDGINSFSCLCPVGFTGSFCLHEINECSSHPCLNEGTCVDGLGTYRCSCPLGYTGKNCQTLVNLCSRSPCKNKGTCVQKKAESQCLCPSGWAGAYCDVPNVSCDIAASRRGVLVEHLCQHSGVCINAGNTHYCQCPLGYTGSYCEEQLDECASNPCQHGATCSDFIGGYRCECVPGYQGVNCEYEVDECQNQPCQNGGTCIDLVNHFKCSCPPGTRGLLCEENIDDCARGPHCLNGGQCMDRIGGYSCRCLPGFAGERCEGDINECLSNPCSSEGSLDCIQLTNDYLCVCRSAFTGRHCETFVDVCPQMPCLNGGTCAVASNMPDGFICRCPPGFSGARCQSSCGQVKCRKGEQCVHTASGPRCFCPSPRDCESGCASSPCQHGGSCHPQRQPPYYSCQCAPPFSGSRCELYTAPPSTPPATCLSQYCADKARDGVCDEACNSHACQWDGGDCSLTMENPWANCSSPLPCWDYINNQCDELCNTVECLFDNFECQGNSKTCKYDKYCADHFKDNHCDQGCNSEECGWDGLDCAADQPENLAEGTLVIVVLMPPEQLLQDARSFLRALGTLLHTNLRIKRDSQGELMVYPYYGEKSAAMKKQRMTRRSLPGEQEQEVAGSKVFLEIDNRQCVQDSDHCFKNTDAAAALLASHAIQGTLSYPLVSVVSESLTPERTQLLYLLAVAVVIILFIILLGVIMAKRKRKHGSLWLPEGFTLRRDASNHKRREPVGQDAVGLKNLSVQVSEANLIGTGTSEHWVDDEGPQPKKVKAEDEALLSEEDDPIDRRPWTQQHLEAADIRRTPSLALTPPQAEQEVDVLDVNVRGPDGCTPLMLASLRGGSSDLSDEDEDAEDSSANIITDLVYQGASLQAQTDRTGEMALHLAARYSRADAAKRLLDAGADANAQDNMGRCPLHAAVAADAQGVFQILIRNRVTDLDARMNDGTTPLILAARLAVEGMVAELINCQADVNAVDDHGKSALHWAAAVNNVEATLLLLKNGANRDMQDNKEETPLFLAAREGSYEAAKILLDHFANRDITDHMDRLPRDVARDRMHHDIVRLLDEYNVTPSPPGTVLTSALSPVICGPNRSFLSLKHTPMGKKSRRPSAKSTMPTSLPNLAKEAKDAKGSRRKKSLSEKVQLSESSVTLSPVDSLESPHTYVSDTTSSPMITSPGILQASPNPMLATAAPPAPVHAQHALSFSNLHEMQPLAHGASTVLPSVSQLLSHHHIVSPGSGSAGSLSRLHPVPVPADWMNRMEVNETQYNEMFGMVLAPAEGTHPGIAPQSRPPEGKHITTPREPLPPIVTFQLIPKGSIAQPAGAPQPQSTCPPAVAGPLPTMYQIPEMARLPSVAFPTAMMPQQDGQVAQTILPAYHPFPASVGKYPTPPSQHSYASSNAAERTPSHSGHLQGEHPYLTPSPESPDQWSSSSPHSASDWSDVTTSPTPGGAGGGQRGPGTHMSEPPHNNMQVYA
Pro-neuregulin-1, membrane-bound isoform (Homo sapiens), sequence (Q02297 whole entry, looked up, the tested form may be a part, canonical isoform): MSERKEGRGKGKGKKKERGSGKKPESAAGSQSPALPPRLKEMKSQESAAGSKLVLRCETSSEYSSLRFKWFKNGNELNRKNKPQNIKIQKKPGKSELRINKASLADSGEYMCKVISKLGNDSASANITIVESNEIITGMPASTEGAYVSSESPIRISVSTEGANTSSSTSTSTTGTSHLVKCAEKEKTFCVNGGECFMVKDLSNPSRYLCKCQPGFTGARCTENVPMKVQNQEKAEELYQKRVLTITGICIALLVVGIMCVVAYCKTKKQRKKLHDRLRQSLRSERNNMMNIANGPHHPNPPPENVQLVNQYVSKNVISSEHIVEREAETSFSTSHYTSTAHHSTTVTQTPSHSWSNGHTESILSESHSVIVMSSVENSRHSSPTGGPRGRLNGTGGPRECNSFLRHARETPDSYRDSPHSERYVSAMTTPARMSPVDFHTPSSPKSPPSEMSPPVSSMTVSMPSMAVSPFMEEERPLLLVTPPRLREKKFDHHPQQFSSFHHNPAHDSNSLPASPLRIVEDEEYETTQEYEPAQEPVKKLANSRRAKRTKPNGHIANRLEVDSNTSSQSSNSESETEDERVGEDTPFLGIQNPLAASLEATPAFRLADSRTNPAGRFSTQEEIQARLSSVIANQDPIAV

Row | Compound | composite z-score [1] | composite z-score [2] | composite z-score [3] | composite z-score [4] | composite z-score [5] | composite z-score [6] | composite z-score [7] | z-score [8] | composite z-score [9] | composite z-score [10]
1 | COC(=O)[C@@]1(Cc2ccccc2)[C@H]2c3cc(C(=O)N(C)C)n(Cc4ccc(C)c(F)c4F)c3C[C@H]2CN1C(=O)c1ccccc1 | 1 and 0.986 | -0.481 and 0.787 | 0.162 and 0.639 | 0.384 and 0.451 | 1.5 and 1.71 | 1.39 and 1.48 | 1.39 and 1.12 | 3.35 (inactive) and -0.497 (inactive) | 0.705 and 2.39 | 0.176 and 0.567
2 | C=CC[C@@H](O)c1ccc(OCCO)cc1 | 0.137 and 0.75 | -0.827 and -0.804 | -0.0908 and -0.279 | -0.0284 and -0.887 | -1.41 and -2.02 | -0.773 and -0.567 | -0.0171 and 0.209 | 0.373 (inactive) and 1.07 (inactive) | -0.871 and -1.16 | -0.184 and -0.134
3 | COC(=O)C1=C2N(Cc3ccccc3)C(C)=C(C(=O)OC)[C@@H](c3ccccc3)N2C(=O)[C@](O)(C(=O)OC)C1 | -0.416 and -0.485 | 0.969 and 0.932 | -0.166 and -0.0477 | 0.0291 and 0.291 | 1.12 and 0.305 | 0.598 and -0.247 | 1.09 and -0.265 | -0.0085 (inactive) and 0.0331 (inactive) | 0.084 and 0.0516 | 0.065 and -0.0237
4 | CCOC(=O)c1ccc(NC(=O)O[C@H]2[C@H](OC(=O)Nc3ccccc3)[C@@H](OC(=O)Nc3ccccc3)[C@@H](OC)O[C@@H]2CO)cc1 | 0.181 and 0.179 | 0.791 and 0.936 | 0.211 and 0.164 | 1.01 and 1.18 | 1.59 and 1.44 | 1.46 and 1.3 | 1.33 and 1.43 | 1.13 (inactive) and 0.183 (inactive) | 1.29 and 1.2 | 0.167 and 0.24
5 | C=CCN(C(=O)C1N(c2ccc(CCO)cc2)C(=O)C2C(C(=O)O)C3C=CC21O3)c1ccc(OC)cc1 (stereo not given) | 0.0619 and 0.336 | -0.767 and -0.885 | -0.226 and -0.276 | -0.19 and -1.02 | -0.903 and -1.23 | -0.0224 and -1.32 | 0.939 and -0.115 | 4.82 (inactive) and -0.639 (inactive) | -0.477 and -1.4 | -0.132 and -0.236
6 | C=CCN(C(=O)C1N(CCOCCO)C(=O)C2C(C(=O)O)C3C=CC21O3)c1ccc(OC)cc1 (stereo not given) | 1.11 and 1.65 | -1.59 and -1.21 | -0.184 and -0.254 | -0.719 and -1.97 | -2.35 and -1.84 | 0.555 and 2.07 | 0.328 and 0.86 | -0.408 (inactive) and -0.715 (inactive) | -0.654 and -0.932 | -0.581 and -0.349
7 | CO[C@@H]1COC(=O)CC=C[C@H](C)COC(=O)[C@H](C)NC(=O)CC=C[C@H]1C | -0.563 | 1.75 | -0.203 | 0.126 | 0.269 | -0.557 | -0.139 | -0.87 (inactive) | -0.118 | 0.0505
8 | COC(=O)C1=C(C)N(Cc2ccccc2)C2=C(C(C)=O)C[C@@](O)(C(=O)OC)C(=O)N2[C@@H]1c1ccccc1 | -0.335 and -0.244 | 1.12 and -0.0954 | -0.0005 and -0.118 | 0.889 and 0.0839 | 1.43 and 1.26 | -0.119 and -0.159 | 1.05 and 0.439 | -0.486 (inactive) and -0.75 (inactive) | 0.235 and 0.385 | -0.0994 and 0.21
9 | Cc1cc2c(nc1C)CCCN2CC(C)ON=C[C@@H](C)[C@H](OCc1ccccc1)C(C)C (stereo not given in full) | -0.461 | 0.478 | -0.0724 | -0.0706 | -0.461 | -0.869 | -0.868 | -0.201 (inactive) | 0.374 | 0.102
10 | C=CCN(C(=O)C1N(C(C)(C)CO)C(=O)C2C(C(=O)O)C3C=CC21O3)c1ccc(OC)cc1 (stereo not given) | 1.84 and 1.41 | -1.16 and -1.03 | -0.237 and -0.195 | -1.49 and -0.243 | -1.71 and -1.79 | -0.16 and -1.32 | 0.493 and -0.364 | 1.63 (inactive) and -0.0127 (inactive) | -0.898 and -1.25 | -0.169 and -0.204
11 | CCOC(=O)[C@@H]1CC2O[C@]23C[C@@H]1C(=O)N1CCC[C@@H]1[C@H]3O[Si](C)(C)C(C)(C)C (stereo not given in full) | -0.224 and -0.287 | -0.457 and -0.0006 | -0.238 and -0.0048 | -0.235 and -0.144 | -1.08 and -0.312 | -0.737 and -0.343 | -1.07 and -0.585 | -0.304 (inactive) and 0.333 (inactive) | -0.378 and 0.223 | -0.207 and -0.231
12 | C=CC[C@H](O)c1ccc(OCCO)cc1 | 0.857 and 0.327 | -0.688 and 0.148 | -0.153 | -1.16 and -0.746 | -1 and -1.04 | 0.524 and -0.434 | 0.176 and 0.997 | 0.831 (inactive) and 2.16 (inactive) | -0.396 and -0.905 | -0.261 and -0.296
13 | CC(C)[Si]1(C(C)C)OCc2cc(C3CC3)nc(CCc3ccccc3)c21 | -0.141 and -0.208 | -0.305 and 0.114 | -0.0412 and -0.16 | -0.124 and 0.172 | 0.0069 and 0.589 | -0.352 and -0.0692 | -1.21 and -0.253 | -0.218 (inactive) and 0.53 (inactive) | 0.0391 and 0.169 | -0.0237 and -0.118
14 | CCCCCN1CC=CC23O[C@@H]4C=CCCOC(=O)C4[C@H]2C(=O)N(C(C)CO)[C@@H]3C1=O (stereo not given in full) | -1.32 and 1.66 | 0.852 and -1.23 | -0.0341 and -0.148 | -0.202 and -0.431 | -0.88 and -0.932 | 1.03 and 1.11 | 1.54 and 1.32 | 0.212 (inactive) and 0.0905 (inactive) | -0.678 and 0.24 | -1.02 and -0.274
15 | CCOC(=O)c1ccc(NC(=O)O[C@H]2[C@H](OC(=O)Nc3ccccc3)[C@H](OC(=O)Nc3ccccc3)[C@@H](OC)O[C@@H]2CO)cc1 | 0.496 and 0.0126 | 1.19 and 1.58 | 0.171 and 0.0495 | 1.2 and 0.986 | 1.44 and 0.73 | 1.68 and 1.8 | 1.3 and 1.35 | 0.822 (inactive) and -1.03 (inactive) | 1.18 and 0.937 | -0.24 and -0.141
16 | C[N+](C)(C)CCCCNC(=O)[C@H]1C[C@H]2C(=O)N[C@@H](CCCC[N+](C)(C)C)C(=O)N2[C@H]1c1cccc(OCCO)c1 | -0.0665 and -0.363 | -0.422 and 1.12 | -0.0744 and -0.149 | 1.24 and 0.967 | -0.0613 and 0.622 | 1.24 and 0.211 | 0.973 and 1.38 | -0.194 (inactive) and -0.269 (inactive) | 0.613 and 0.743 | 0.142 and -0.41
17 | C=CCN(C(=O)C(c1cccs1)N(C(=O)/C=C\C(=O)O)C(C)(C)CO)C(C)(C)C (stereo not given) | -0.0667 and 0.0338 | -0.543 and -0.24 | 0.0929 and -0.126 | -0.433 and -0.781 | -1.07 and -0.925 | 1.32 and 1.05 | 1.27 and 1.24 | -1.03 (inactive) and -1.13 (inactive) | -0.114 and -0.867 | -0.0994 and -0.385
18 | CO[C@H]1COC(=O)CC=C[C@@H](C)COC(=O)[C@@H](OCc2ccccc2)C=C[C@@H]1C | -0.773 | 1.86 | -0.213 | -0.68 | -1.02 | -0.212 | 1.14 | -0.971 (inactive) | -0.28 | -0.0994
19 | C=C[C@@H](OC)[C@H](O)c1ccc(OCCO)cc1 | -0.145 and 0.184 | -0.492 and -1.23 | -0.206 and -0.178 | -0.976 and -0.915 | -1.07 and -1.57 | -0.748 and -0.394 | -0.0048 and 0.0968 | 1.74 (inactive) and 0.386 (inactive) | -0.984 and -1.26 | -0.236 and -0.196
